AMA1 RON2 block = inhibitors of Plasmodium falciparum AMA1-RON2 interaction. AlphaScreen AMA1-biotinylated RON2 peptide binding. Potency, µM (doses to about 58.2 µM), for the others: at the top dose activity change, negative = inhibition, usual class: inhibitors. 360,000 tested, 0.2% active. AID 720542;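 further: potency means the concentration at half of the fitted maximal effect; 0% = vehicle wells and -100% = peptide control; nearly all actives have a fitted effect of over 45% in size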
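AMA1 (3D7) with his tag at 25 nM final met compounds first, then biotinylated RON2 peptide at 25 nM; detection used donor plus acceptor beads, 10 µg/mL apiece, read by AlphaScreen after 30 min at room temperature.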
LmPK inhibitor = blocks Leishmania mexicana pyruvate kinase activity. Q27686. purified LmPK, Kinase-Glo ATP luminescence, 1 h. Potency, µM (titrated, usually from 57.5 µM), without a hit: at the highest dose activity change, negative = inhibition, usual class: inhibitors. 290,000 tested, 0.37% active. AID 1721; further: potency means the concentration at half of the fitted maximal effect; on the % scale 0 is the no-effect control and ±100 the full control effect
Target sequence (Q27686 whole entry, looked up): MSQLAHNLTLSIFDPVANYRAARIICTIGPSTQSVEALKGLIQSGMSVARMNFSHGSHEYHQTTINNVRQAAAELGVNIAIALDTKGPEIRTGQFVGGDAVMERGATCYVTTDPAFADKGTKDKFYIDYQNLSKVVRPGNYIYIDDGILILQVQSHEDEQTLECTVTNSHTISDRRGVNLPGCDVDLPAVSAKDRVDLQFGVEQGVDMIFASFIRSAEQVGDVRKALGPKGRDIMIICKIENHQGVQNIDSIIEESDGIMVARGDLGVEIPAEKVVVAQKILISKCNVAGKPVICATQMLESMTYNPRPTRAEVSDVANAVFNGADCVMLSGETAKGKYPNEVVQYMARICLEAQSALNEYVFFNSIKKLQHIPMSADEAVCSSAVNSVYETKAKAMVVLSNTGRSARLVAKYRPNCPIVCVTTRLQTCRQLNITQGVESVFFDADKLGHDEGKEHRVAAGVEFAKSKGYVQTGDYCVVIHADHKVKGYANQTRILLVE
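Kinase-Glo luminescence read after 1 h RT reaction of 0.1 nM LmPK with 0.5 mM PEP and 0.1 mM ADP. Activity scaled between uninhibited and enzyme-free controls.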
NS1 function inh = influenza NS1 inhibition; Potency, µM (top dose mostly 46.1 µM), for inactives: top-dose activity, positive = more growth; 270,000 tested, 0.4% active; AID 2326; calls by dose curve; further: potency means the concentration at half of the fitted maximal effect; actives are rising curves; nearly all actives have a fitted effect of over 50% in size
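A cell-based growth assay was used: compounds that relieve NS1-induced slow growth of budding yeast raise OD600. Assay medium was yeast nitrogen base with ammonium sulphate and -URA supplement, pH 6.0, with 2% galactose.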
TbPYK inhibitor = blocks Trypanosoma brucei pyruvate kinase | Potency, µM (highest dose often 76.8 µM), for the others: top-dose activity, negative = inhibition, actives largely listed as inhibitors | TbPYK enzyme, Kinase-Glo Plus ATP luminescence, 45 min | 410,000 tested, 0.12% active; further: potency means the concentration at half of the fitted maximal effect; on the % scale 0 is the no-effect control and ±100 the full control effect; nearly all actives have a fitted effect of over 50% in size
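T. brucei PYK with substrate was exposed to pin-transferred compounds across a concentration series, then started with 130 uM ADP (final). After 45 min at room temperature, Kinase-Glo Plus luminescence was read, normalized and curve-fitted.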
RE007 growth inh = less growth of the S. pombe RE007 Vpr strain | S. pombe RE007 Vpr strain, BacTiter-Glo ATP luminescence, 24 h | Potency, µM (titrated, usually from 92.2 µM), for inactives: at the top dose activity change, negative = less growth, usual class: inhibitors | 360,000 tested, 0.21% active; active means well fitted falling curve with a large enough effect; inconclusive means small, poorly fitted or top-dose-only effect; inactive means no such curve, though single readings can be large or run the other way; further: potency means the concentration at half of the fitted maximal effect; on the % scale 0 is the no-effect control and ±100 the full control effect; nearly all actives have a fitted effect of over 50% in size
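Fission yeast RE007 carrying one integrated HIV-1 vpr copy, seeded at OD 0.01 in PMG+AL medium with 23 nL pinned compound. Grown 24 h at 30 degrees; viability read by BacTiter-Glo luminescence after 5 min.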
NS1 inh valid = influenza NS1 function inhibition validation | shares compounds with NS1 function inh | activity change, negative = inhibition, % at 32.9 µM | influenza NS1 function cell assay, 15-point titration | 1,400 tested, under 10 active; calls by dose curve; further: 0% is about no effect
PR8 titer = influenza NS1 inhibitors: inhibition of influenza A/PR/8/34 replication | shares compounds with NS1 function inh | virus titer (log TCID50), log10 TCID50 at 5 µM | 95 tested, 30% active | AID 504647 | MDCK infected influenza A/PR/8/34, virus titer TCID50; stronger effect = lower value; call rule not given here
* hit, by the source's call; ? = inconclusive; . = no result given; [ ] = remark or other dose. The list is not random: actives were taken first. Their share in the collection is about 0.92%. Unless noted, the call rests on the fitted dose curve; in most records, active means well fitted curve in the direction sought with a large enough effect; inconclusive means small, poorly fitted or top-dose-only effect, or another doubt; inactive means no such curve, though single readings can be large; an effect the other way counts as inactive or inconclusive.

SMILES	AMA1 RON2 block	LmPK inhibitor	NS1 function inh	TbPYK inhibitor	RE007 growth inh	NS1 inh valid	others
COc1cc(/C=N/n2c(-c3ccc4c(c3)NC(=O)CO4)csc2=Nc2cccc(C)c2)ccc1O	1.7%	0.1%	11.2µM*	0.2%	-4.4%	28.0	PR8 titer=8.33
Cc1ccc(NC(=O)CSc2n[nH]c(-c3ccc(F)cc3)n2)cc1F	.	.	.	2.0%	.	.
CN1CCN(Cc2cc(C(C)(C)C)c(O)c(C(C)(C)C)c2)CC1	-18.8%	6.3%	3.5%	-11.5%	8.1%	.
CCc1ccc(NC(=O)CNC(=O)c2cn(-c3ccccc3OC)c(=O)c3ccccc23)cc1	-12.5%	10.2%	11.2µM*	-3.5%	-19.9%	29.6	PR8 titer=8.5
COc1ccc(Cl)cc1NC(=O)c1cn(C2CCCC2)c(=O)c2c1c1ccccc1n2C	.	.	.	1.2%	.	.
CC[C@H]1CC[C@H]2[C@@H]3CC=C4C[C@H](OC(C)=O)[C@@H](N)C[C@@]4(C)[C@H]3CC[C@@]12C	.	.	-10.0%	.	.	.
CC1CCN(S(=O)(=O)c2ccc3c(c2)N(CC(=O)NCCCOC(C)C)C(=O)CO3)CC1	-5.2%	8.7%	?	-9.6%	3.8%	-23.6
COc1ccccc1-n1c(SCC(=O)N2CCOCC2)nc(O)cc1=O	-4.6%	-14.9%	?	-2.6%	4.9%	.
Cc1nc(NC(=O)c2ccccc2)sc1-c1csc(Nc2ccc(Cl)cc2)n1	.	-0.6%	5.01µM*	.	.	1.2
O=C(CSc1nc2ccccc2c(=O)n1Cc1ccco1)NCc1ccco1	-6.0%	3.4%	5.3%	-0.7%	-17.1%	.
O=C(CSc1nc(O)c(Cc2ccccc2)c(=O)[nH]1)N1CCOCC1	7.9%	7.7%	?	2.3%	-4.3%	14.0	PR8 titer=8.5
COc1ccccc1-n1c(SCC(=O)N2CCCC2)nc2cccnc21	-12.6%	-0.5%	2µM*	-21.6%	-1.6%	-3.9
O=C(COc1ccc(Cl)cc1)NNC(=S)NCc1ccccc1	107.8%	0.1%	5.62µM*	-2.6%	-2.1%	?
OCc1ccnc2c(O)cccc12	11.2µM*	-6.4%	8.91µM*	0.3%	4.2%	-35.7
O=C(c1ccccc1)n1ccn(-c2ccccc2)c1=S	-8.3%	-2.1%	-1.5%	5.3%	-3.3%	.
CC(C)(C)NC(=O)NC(=O)CN1CCN(c2cccc(Cl)c2)CC1	-1.2%	-0.5%	7.94µM*	-6.7%	-5.9%	-25.8	PR8 titer=8.33
CC(C)CC(C(=O)O)N1C(=O)C2C3CC(C2C1=O)C1C(c2ccccc2)c2sc(=O)[nH]c2SC31 (stereo unspecified)	-9.9%[11.6 µM]	-1.1%	?	?	-9.1%	35.5
Cc1ccccc1N1C(=O)NC(=O)/C(=C\c2ccc3c(c2)CCCN3Cc2ccccc2)C1=O	-14.9%	2.9%	?	-24.6%	6.8%	-31.1
C=CCn1c(-c2oc3nc(-c4ccccc4)cc(-c4ccccc4)c3c2N)n[nH]c1=S	60.0%	2.3%	1.12µM*	-4.7%	50.9%	-7.2
CC(C)(C)C1=CC(=O)C(N2CCOCC2)=CC1=O	-25.3%	-9.7%	-18.0%	-26.1%	-12.3%	.
CN1CCN(C2=Nc3ccccc3Oc3ccc(Cl)cc32)CC1	-17.2%	-0.8%	?	-1.7%	-3.3%[18.4 µM]	-21.4	PR8 titer=7.33*
CC1CCN(S(=O)(=O)c2ccc3c(c2)N(CC(=O)Nc2ccc(F)c(Cl)c2)C(=O)CO3)CC1	.	.	.	-2.2%	.	.
Cc1cc2nc(-c3ccc(SCC(=O)Nc4ccc(S(=O)(=O)N5CCCC5)cc4)nc3)[nH]c2cc1C	7.2%	-4.5%	?	-10.1%	-1.6%	.
Cc1nn(-c2cc(N3CCOCC3)ccc2N)c(=O)c2ccccc12	-7.9%	-0.5%	14.1µM*	1.6%	4.1%	12.7
COc1ccccc1C(=O)NCCNc1nc2cc(C)cc(C)c2cc1C#N	-1.7%	1.8%	20.7%	-12.3%	3.7%	.
SMILES	AMA1 RON2 block	LmPK inhibitor	NS1 function inh	TbPYK inhibitor	RE007 growth inh	NS1 inh valid	others
CCn1cc(C(=O)NCCCOC(C)C)c(=O)c2cc(S(=O)(=O)N3CCc4ccccc4C3)ccc21	.	.	.	-6.8%	.	.
O=C1NC(=S)N(Cc2ccco2)C(=O)/C1=C\c1cccs1	.	17.1%[11.5 µM]	.	.	.	.
O=[N+]([O-])c1ccc(N/N=C2\CC3CC=CC23)cc1 (stereo unspecified)	3.8%	4.7%	5.5%	-0.4%	-0.8%	.
O=C(NC1CC1)c1ccc(CS(=O)(=O)c2c(Cl)cccc2Cl)o1	3.9%	2.4%	4.47µM*	-4.1%	-2.2%	6.3
COc1cccc(NC(=O)C(Sc2nnc(Nc3ccccc3C)s2)c2ccccc2)c1 (stereo unspecified)	-6.5%[11.6 µM]	3.7%	5.01µM*	-5.7%	0.5%	-2.1
N=c1c(C(=O)NCc2ccco2)cc2c(=O)n3ccccc3nc2n1Cc1ccc(Cl)cc1	4.4%	2.1%	7.94µM*	1.8%	-1.8%	-27.1
CC(NC(=O)/C(C#N)=C/c1ccco1)c1ccccc1 (stereo unspecified)	-8.6%	0.4%	-5.1%	0.6%	6.4%	.
COc1ccccc1NC(=O)CCC(=O)Nc1ccccc1OC	10.5%	-2.4%	3.1%[9.22 µM]	-4.6%	-4.2%	.
COc1cccc(NC(=O)c2oc3ccccc3c2NC(=O)Cc2cccc(C)c2)c1	.	.	.	0.9%	.	.
COc1ccc(C2NC(=O)NC(C)=C2C(=O)OC2CCC(C)CC2)cc1 (stereo unspecified)	-9.8%	1.7%	?	1.9%	-4.2%	5.8
Cc1cccc(C(=O)NN2C(=O)C3C(c4ccccc4)C=CC(c4ccccc4)C3C2=O)c1 (stereo unspecified)	-4.9%	2.2%	3.16µM*	3.5%	0.2%	-1.2
C#CCn1c(=NC(=O)c2ccc(S(=O)(=O)N3CCCc4ccccc43)cc2)sc2cc(S(N)(=O)=O)ccc21	6.8%	1.8%	11.2µM*	0.2%	-4.3%	18.2
CCN(CC)C(=O)CSc1nc2ccccc2c(=O)n1-c1ccccc1OC	-8.1%	3.9%	35.5µM*	-11.6%	-1.3%	-5.9

Screening data: PubChem BioAssay, National Center for Advancing Translational Sciences (NCATS)
